Bioassay records: PubChem, National Center for Advancing Translational Sciences (NCATS)
A selection: hits, their analogues and other compounds. The true share with any hit is near 21%.
Pf growth 48h: inhibits P. falciparum growth in the first generation, 48 h | P. falciparum luciferase growth in erythrocytes, 48 h | Potency, µM (titrated, usually from 28.7 µM), for the others: at the top dose activity change, negative = inhibition, usual class: inhibitors | 310,000 tested, 5.9% active; note: potency is the fitted concentration of half-maximal effect; % is set by controls: 0 for no effect and ±100 for the full control effect
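Luminescence readout; reporter = integrated firefly luciferase in P. falciparum. RBC culture at 2% hematocrit, 0.1% parasitemia final, 37 C/5% CO2; decreased signal taken as growth inhibition.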
Shiga inhibitor: Shiga toxin inhibition. Vero cells, Shiga toxin protein synthesis inhibition reporter. 290,000 tested, 9.2% active. inhibition, % at 38.7 µM; in the data active = inhibition mostly above about 28%, no sharp cut-off; inactive = mostly below about 43%; note: 0% is about no effect
CHX counter: counter-screen for Shiga toxin inhibitors: cycloheximide protein synthesis inhibition | max response, % | cell reporter, cycloheximide protein synthesis inhibition counterscreen | 300,000 tested, 12% active; in the data active = max response mostly above about 13%, no sharp cut-off; inactive = mostly below about 14%; note: read at 38.3 µM for the half of the compounds with a filed dose; 0% is about no effect
Pf growth 96h: P. falciparum growth inhibition at 96 hour, primary screen for plastid delayed-death inhibitors | P. falciparum luciferase reporter growth, 96 h | Potency, µM (series often up to 28.7 µM), for inactives: at the highest dose activity change, negative = inhibition, most hits filed as inhibitors | 320,000 tested, 6.9% active; note: potency is the fitted concentration of half-maximal effect; % is set by controls: 0 for no effect and ±100 for the full control effect
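Cell-based qHTS: luciferase-tagged P. falciparum in erythrocytes (2% hematocrit, 0.05% parasitemia final) incubated with compounds for 96 hours, 37 C, 5% CO2; luciferase detection reagent then added and luminescence measured.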
NS1 inh: blocks influenza NS1 protein function | Potency, µM (titrated, usually from 46.1 µM), without a hit: at the highest dose activity, positive = more growth | 270,000 tested, 0.4% active | AID 2326; calls by dose curve; note: potency is the fitted concentration of half-maximal effect; actives are rising curves; nearly all actives have a fitted effect of over 50% in size
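A cell-based growth assay was used: compounds that relieve NS1-induced slow growth of budding yeast raise OD600. Assay medium was yeast nitrogen base with ammonium sulphate and -URA supplement, pH 6.0, with 2% galactose.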
* marks the source's active call; other numbers are inactive results; [ ] = another dose, or the depositor's remark. Unless noted, calls come from the whole dose curve; as a rule, active = well fitted inhibition curve with a large enough effect; inconclusive = small, poorly fitted or top-dose-only effect, or another doubt; inactive = no such curve, though single readings can be large or run the other way.

For COC(=O)c1cc(C#N)c(N2CC(C)OC(C)C2)nc1C (stereo not drawn) the results were Pf growth 48h 0%, Shiga inhibitor 33, CHX counter -1 and Pf growth 96h 71%.
`COc1ccc(C(=O)Nc2ccccc2C(=O)N/N=C/c2cccc3ccccc23)cc1` gave Pf growth 48h 26%, Shiga inhibitor 119*, CHX counter 31*, Pf growth 96h -2% and NS1 inh 3%.
Screening Cc1c(C(=O)Nc2nc3ccccc3[nH]2)oc2ccccc12 returned Pf growth 48h -31%, Shiga inhibitor 100*, CHX counter 47*, Pf growth 96h -70% and NS1 inh -12%.
CCOC(=O)CNC(=O)c1ccc(OCC(F)(F)F)cc1 was read as Pf growth 48h 292%, Shiga inhibitor 82*, CHX counter 28* and Pf growth 96h 111%.
`O=C(CSc1ccc(Cl)cc1)NC1CCCC1` gave Pf growth 48h 57%, Shiga inhibitor 72*, CHX counter 35*, Pf growth 96h 69% and NS1 inh -9%.
Screening CC(=O)Nc1ccc(S(=O)(=O)NCCc2cc3ccc(C)c(C)c3[nH]c2=O)cc1 returned Pf growth 48h inconclusive, Shiga inhibitor 28, CHX counter -2, Pf growth 96h inconclusive and NS1 inh -4%.
`O=C1Nc2cc(C(=O)NCCCN3CCCC3)ccc2S/C1=C\c1ccccc1` gave Pf growth 48h 9.3µM*, Shiga inhibitor -5, CHX counter 3, Pf growth 96h -1% and NS1 inh 11%.
Screening CC(C)(C)OC(=O)N1CCC[C@H]1c1nnc(SC/C=C/c2ccccc2)o1 returned Pf growth 48h 10µM*, Shiga inhibitor 29, CHX counter 3, Pf growth 96h inconclusive and NS1 inh -41%.
S=C1NC2(CCCCCC2)N=C1c1ccccc1 was read as Pf growth 48h 13µM*, Shiga inhibitor -10, CHX counter 4 and Pf growth 96h 153%.
`OCCC#Cc1ccc(CN2CCN(C3CCCCC3)C(CCO)C2)cc1` (stereo not drawn) gave Pf growth 48h inconclusive, Shiga inhibitor -12, CHX counter 1, Pf growth 96h inactive and NS1 inh -1%.
COc1cc2nc(SCc3ccc(F)cc3)n(Cc3cccs3)c(=N)c2cc1OC was read as Pf growth 48h inconclusive, Shiga inhibitor -8, CHX counter -3, Pf growth 96h inconclusive and NS1 inh 30%.
`Cc1cccc2cc3c(NC(=O)C(C)(C)C)nn(CC(C)C)c3nc12` gave Pf growth 48h inconclusive, Shiga inhibitor -4, CHX counter -3, Pf growth 96h inconclusive and NS1 inh 4%.
`CSc1ccccc1NC(=O)c1ccc(C)o1` gave Pf growth 48h 36%, Shiga inhibitor 51*, CHX counter 20*, Pf growth 96h inconclusive and NS1 inh inconclusive.
Screening COc1ccc(NC(=O)Nc2ccc(F)cc2)cn1 returned Pf growth 48h 30%, Shiga inhibitor 34*, CHX counter 29*, Pf growth 96h 0% and NS1 inh -3%.
Screening Cc1ccccc1CSc1nnc(C)c(=O)n1N returned Pf growth 48h 13%, Shiga inhibitor -1, CHX counter 5, Pf growth 96h 19% and NS1 inh -4%.
For CCOCCCNC(=O)C1CCN(C(=O)Nc2ccc(Cl)cc2)CC1 the results were Pf growth 48h 0%, Shiga inhibitor -8, CHX counter -2, Pf growth 96h 3% and NS1 inh 3%.
`Cc1ccc(S(=O)(=O)N(CCO)c2cc3c(s2)CCCC3)cc1` gave Pf growth 48h -30%, Shiga inhibitor -3, CHX counter -2, Pf growth 96h -2% and NS1 inh -26%.
Screening COc1cccc(/C=N/Nc2cc(Cl)nc(C)n2)c1O returned Pf growth 48h inconclusive, Shiga inhibitor 54*, CHX counter 32*, Pf growth 96h 14% and NS1 inh 3%.
Screening CCOc1ccc(C(=O)NCc2ccccn2)cc1 returned Shiga inhibitor 7, CHX counter 11, Pf growth 96h 38% and NS1 inh 6%.
COc1cc(Br)c(CCNC(=O)c2ccco2)cc1OC was read as Pf growth 48h 5.2µM*, Shiga inhibitor -5, CHX counter -3, Pf growth 96h inconclusive and NS1 inh 0%.
Cc1ccc2c(c1)-c1c(ssc1=S)C(C)(C)N2C(=O)c1ccco1 was read as Pf growth 48h 0.93µM*, Shiga inhibitor -2, CHX counter -2, Pf growth 96h -6% and NS1 inh 11%.
